From PubChem BioAssay (NCI) come the findings set out here.

The panel holds about 79,000 compounds, 15% with a hit somewhere; the sample as a whole holds those more often. A number with no mark means an inactive call. Rule as the data show it: active = growth inhibition above about 70%; inactive = the rest.

The assay in a line: NCI Yeast Anticancer Drug Screen. Data for the bub3 strain (AID 167). Particulars: S. cerevisiae bub3 mutant strain, at 50.0 µM, stronger effect = higher value. In short, it runs like this:
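In this screen, a yeast mutant lacking normal mitotic checkpoint function is challenged with compound. Relative growth versus vehicle gives the inhibition value.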
For `O=C(N/N=C1\C(=O)N(c2nccs2)C(=O)C(=O)C1c1nc2ccccc2s1)c1ccccc1O` (configuration not stated), the growth inhibition was 4.5%.

On to `CCc1nc2c([nH]1)c(=O)n(C)c(=O)n2C`, for which the growth inhibition was -20.6%. Turning to `O=c1[nH]c2cc([N+](=O)[O-])ccc2nc1/C(=N\Nc1ccccc1)C(O)c1ccc2c(c1)OCO2` (configuration not stated), the growth inhibition is 10.2%. As to `CCN1CCC(O)(C(C(=O)O)c2ccccc2)CC1` (configuration not stated), the growth inhibition was -38.7%. Turning to `[Cl][Co][Cl].[NH-]CCC[NH-].[NH-]CCC[NH-]`, the growth inhibition is -4.4%. Take `O=C(Nc1ccc([N+](=O)[O-])cc1Cl)OCCc1ccccn1`: the growth inhibition was 52%. The figure for `O=C(O)c1cc2oc3ccccc3c2cc1O` is 2.4%. As to `CC(=O)N/C(=C/c1ccccc1)C(=O)NC(C)(C)C`, the growth inhibition is 1.2%. As for `COC(=O)C1=C(C)NC(C)=C(C(=O)OC)C1c1ccc(NC(C)=O)cc1`, the growth inhibition was 5.25%. Regarding `c1ccc(C2CN3CCSC3=N2)cc1` (configuration not stated), the growth inhibition is -12.2%. For `CC(C)(C)OC(=O)c1cccc(C(=O)OC(C)(C)C)c1`, the growth inhibition is 39.1%. On to `O/N=C1/CC2CCCCC2CC1(O)c1ccccc1` (configuration not stated), for which the growth inhibition is -3.55%. Turning to `CC(=O)CC(=O)C1CCC(C(=O)CC(C)=O)CC1` (configuration not stated), the growth inhibition was -0.7%. In the case of `Cc1cccc([Si](c2ccccc2)(c2ccccc2)c2ccccc2)c1`, the growth inhibition is -21.6%. Regarding `CC(=O)NC(CCC(=O)C=[N+]=N)C(=O)O` (configuration not stated), the growth inhibition was 23.8%.

In the case of `O=c1[nH]nnc2ccccc12`, the growth inhibition was 17.9%.

As for `O=C(O)C(Nc1ccc(Cc2ccc(NC(C(=O)O)c3ccccc3)cc2)cc1)c1ccccc1` (configuration not stated), the growth inhibition was 37.7%.
